EBV gp42 block – EBV gp42 inhibition | Q1HVG2 | AID 1085 | 220,000 tested, 0.42% active | inhibition, % (tested at 21.74 µM) | Fluorescence polarization binding assay, mP read-out; in the data active means inhibition above about 50%
Target sequence (Q1HVG2 whole entry, looked up): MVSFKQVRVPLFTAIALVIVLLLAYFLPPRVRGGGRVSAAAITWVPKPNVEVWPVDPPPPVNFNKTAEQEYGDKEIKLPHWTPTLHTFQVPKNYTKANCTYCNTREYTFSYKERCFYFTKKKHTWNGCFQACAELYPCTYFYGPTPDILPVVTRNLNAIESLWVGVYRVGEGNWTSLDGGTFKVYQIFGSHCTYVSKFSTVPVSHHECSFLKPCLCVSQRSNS
BCLXL inh – blocks human Bcl-xL binding to Bim BH3 peptide. AID 2129. GST-Bcl-xL / FITC-Bim BH3 peptide fluorescence polarization. inhibition, % at 10.9 µM. Q07817. 320,000 tested, 0.7% active;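 active means inhibition above the mean of all tested compounds plus 3 SD, cutoff set per campaign, cut at about 30% in these data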;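 further: 0% = DMSO wells and 100% = unlabeled Bim-BH3 peptide competitor; inhibitors lower millipolarization by displacing the labeled peptide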
Target sequence (Q07817 whole entry, looked up): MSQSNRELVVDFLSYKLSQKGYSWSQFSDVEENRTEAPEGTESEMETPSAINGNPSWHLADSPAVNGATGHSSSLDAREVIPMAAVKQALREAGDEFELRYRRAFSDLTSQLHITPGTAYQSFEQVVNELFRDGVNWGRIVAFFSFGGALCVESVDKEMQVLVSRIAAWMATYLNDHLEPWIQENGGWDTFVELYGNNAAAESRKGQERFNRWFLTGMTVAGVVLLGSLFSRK
GLD-1 TGE inh – GLD-1-TGE RNA interaction inhibition (C. elegans). purified GLD-1 + fluorescein TGE RNA, fluorescence polarization. inhibition, % at 5.96 µM. 320,000 tested, 0.44% active;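 active means percent inhibition above a per-plate cutoff, the plate mean of test compounds plus 3 SD, cut at about 30% in these data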;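 further: 0% = DMSO wells with GLD-1 and probe and 100% = wells lacking GLD-1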
MEX-5 binding – C. elegans MEX-5 TCR-2 RNA binding activity. Q9XUB2. MEX-5/FITC-TCR2 RNA binding, fluorescence polarization; hits give low values. activity score (negative = inhibition of binding), % at 10 µM. 300,000 tested, 0.38% active;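 active means inhibition past about -25% in most replicates, and total fluorescence under double the plate's negative control median, limit read from the data; inconclusive means replicates evenly split on the limit, or fluorescence at least double controls; inactive means too little inhibition in most replicates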;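 further: 0% = DMSO and -100% = 5 µM competing unlabeled TCR2 RNA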
E coli Lon inh – inhibitors of E. coli Lon protease. inhibition, % at 7.94 µM. 360,000 tested, 0.42% active. purified E. coli Lon protease, fluorescence polarization; in the data active means inhibition above about 13%, passing the limit was not always enough;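 further: 0% = enzyme with probe and DMSO and 100% = no enzyme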
Starred values were filed as active, the others as inactive; ? = inconclusive; / = no result given. Hits are enriched below; roughly 1.3% of the tested compounds scored in any of these assays.

SMILES	EBV gp42 block	BCLXL inh	GLD-1 TGE inh	MEX-5 binding	E coli Lon inh
O=C(c1cccs1)N1C[C@H](n2cc(C3CC3)nn2)[C@@H](O)C[C@@H]1c1ccc(Cl)cc1	/	/	/	/	-3
Cc1ccccc1N=C1Nc2ccccc2N[C@]12C[C@H]1CCC(=O)N3CC[C@@H](C2)[C@@H]13	/	/	/	/	2
O=C(N/N=C/c1ccc(F)cc1)c1cc(-c2ccco2)nc2ccccc12	83*	11	6	-8	-3
CCOC(=O)CC(=O)CSC1=C(C#N)C(c2ccccc2OC)CC(=O)N1 (stereo unspecified)	-4	31*	2	-1	-16
COc1cc(C2Nc3cc(C)c(C)cc3NC3=C2C(=O)CC(C)(C)C3)ccc1OC(C)=O (stereo unspecified)	/	3	2	-2	-11
CNC(=O)CN1C(=O)NC2(CCc3ccccc32)C1=O (stereo unspecified)	-23	-3	1	1	3
COc1ccccc1C1C=C(c2ccccc2)Nc2nnnn21 (stereo unspecified)	-7	0	4	2	-12
CC(C)CSC1=NSC2=NC(=O)/C(=C\c3coc4ccccc4c3=O)C(=N)N12	104*	80*	-195	?	-256
NC(=O)c1c(NC(=O)CSc2nnc(-c3ccco3)n2-c2ccccc2)sc2c1CCC2	67*	8	3	1	-16
O=C1Nc2ccc(Cl)cc2C12Nc1ccccc1-c1nnc(SCc3ccccc3F)nc1O2 (stereo unspecified)	102*	5	-2	-7	4
CC1(OC(=O)c2ccco2)C(=O)C=C2C=C(c3ccsc3)OC=C2C1=O (stereo unspecified)	/	14	24	-5	/
CCOc1ccc(N(CC(=O)NC2CCCC2)C(=O)CSc2nnc(COc3ccccc3)o2)cc1	-19	9	3	-3	1
COc1ccc(O)c(C(=O)C2c3ccccc3C(=O)N2c2ccc(C)cc2)c1 (stereo unspecified)	-6	31*	17	2	-2
Cc1nc2cc(NC(=O)c3ccc(S(=O)(=O)N(C)c4ccccc4)cc3)ccc2o1	/	-4	-1	-1	-3
COC(=O)CCC(=O)OC1(C)C(=O)C=C2C=C(c3ccsc3)OC=C2C1=O (stereo unspecified)	/	21	28	-41*	-21
CC(=C/c1ccccc1)/C=N/NC(=O)c1cnccn1	144*	9	3	-1	1
COC1=CC(C)C2CC3OC(=O)CC4C(C)=C(OC)C(=O)C(C2(C)C1=O)C34C (stereo unspecified)	/	/	/	/	-8
CSC1=NSC2=NC(=O)/C(=C\c3coc4ccccc4c3=O)C(=N)N12	76*	-17	-91	/	-360
CC1(OC(=O)CCc2ccccc2)C(=O)C=C2C=C(C3CC3)OC=C2C1=O (stereo unspecified)	/	39*	33*	-19	/
O=C(NN=Cc1ccccc1Cl)c1ccc([N+](=O)[O-])cc1	/	/	/	/	5
O=C(NC(=S)Nc1ccc(S(=O)(=O)Nc2ncccn2)cc1)c1ccc(Br)cc1	-4	8	-3	-3	5
COc1ccc(C(=O)Nc2ccc(NC(=O)c3cc(OC)c(OC)c(OC)c3)cn2)cc1	/	5	5	-1	3
Cc1c(NC(=O)COc2c(F)c(F)c(F)c(F)c2F)c(=O)n(-c2ccccc2)n1C	/	-1	2	1	8
CC(C)=NOCC(=O)Nn1c(COc2c(C)cccc2C)nc2ccccc2c1=O	/	-1	0	3	6
CCOC(=O)C1=C(O)/C(=C/N(C)C)N=C1C	-14	36*	23	?	5
SMILES	EBV gp42 block	BCLXL inh	GLD-1 TGE inh	MEX-5 binding	E coli Lon inh
O=C(Cc1ccc(-c2ccccc2)cc1)Nc1ccccc1	/	-8	2	-2	3
Cc1ccc(C(=O)OCc2nc3ccsc3c(=O)[nH]2)o1	/	2	5	-3	-11
CCCCC1=CC2=CC(=O)C(C)(OC(=O)c3ccc(Cl)nc3)C(=O)C2=CO1 (stereo unspecified)	/	52*	68*	-29*	/
CN1C(=O)/C(=C/c2ccc(-c3ccccc3[N+](=O)[O-])o2)SC1=Nc1ccc(Cl)c(C(=O)O)c1	-3	44*	25	?	-4
CC(C)(C)NC(=O)NC(=O)CN1CCCc2ccccc21	-2	77*	6	/	-30
FC(F)Oc1ccc(NC(=S)NCc2ccccc2)cc1	-19	11	2	0	-2
N#CC1=C(N)OC2=C(CN(Cc3ccccc3)C/C2=C\c2cccnc2)C1c1cccnc1 (stereo unspecified)	12	18	12	-3	4
O=c1[nH]c(-c2ccccc2)ncc1Oc1ccccc1	/	6	8	-2	-5
C/C(=N\NC(=O)c1nnn(-c2nonc2N)c1-c1cccs1)c1cccc(O)c1	/	1	3	-63*	12
Cc1c(N2C(=O)c3ccc4c5c(ccc(c35)C2=O)CC4)c(=O)n(-c2ccccc2)n1C	79*	23	0	-1	-10
NC(=O)c1ccc(NCCc2cccs2)cc1	/	/	/	/	2
O=Nc1ccc(NOC(=O)c2ccccc2)cc1	-2	2	-7	-2	-20
CC(=O)N1CCn2c3c(c(=O)c4cc(C)ccc42)CCC31 (stereo unspecified)	-7	32*	12	-11	1
C[C@H](CO)N1C[C@H](C)[C@H](CN(C)S(C)(=O)=O)OCc2cnnn2CCCC1=O	/	/	/	/	-10
COc1cc(C2Nc3cccc4cccc(c34)N2)cc(OC)c1OC(C)=O	25	39*	10	-4	5
COc1ccccc1C(=O)N/C(=C\c1ccc(Br)cc1)C(=O)NCCO	-2	4	5	0	-7
Cc1ccc([N+](=O)[O-])cc1N=Nc1c(-c2ccc([N+](=O)[O-])cc2)[nH]n(C(N)=S)c1=O	107*	/	/	1	-2
Cc1ccccc1OCCC(=O)OCC(=O)Nc1c(C)nn(-c2ccccc2)c1C	/	-12	3	3	-1
CCN(CC(=O)Nc1c(F)cccc1F)C(=O)CNC(=O)c1ccc2ccccc2c1	/	7	3	/	-5
COc1ccccc1CCc1nnc(CCC(=O)NC(C)Cn2nc(C)cc2C)o1 (stereo unspecified)	-16	4	-1	-1	-7
CCOC(=O)[C@H]1NN=C(C(=O)OC)[C@@H]1c1ccccc1	10	1	3	-1	-5
CC(C)(C)OC(=O)NCCCCC1=CC2=CC(=O)C(C)(OC(=O)c3ccco3)C(=O)C2=CO1 (stereo unspecified)	/	29	49*	-15	/
COC(=O)c1ccc(/C=N/OCC(=O)NCc2ccc(F)cc2)cc1	-8	-6	3	0	1
C[C@H](CO)N1C[C@H](C)[C@H](CN(C)C(=O)Nc2cccc(Oc3ccccn3)c2)OCc2cnnn2CCCC1=O	/	/	/	/	-2
COc1cc([N+](=O)[O-])cc(/C=N/NC(=O)Cn2cncn2)c1O	-5	4	1	-12	-13
CN1CCc2c(sc(N)c2C(N)=O)C1	29	60*	7	-14	-7
CCOC(=O)c1cnc2c(C)cccc2c1NCc1ccco1	-18	0	2	-1	0
CCCOc1cccc(C2C(C(=O)c3ccco3)=C(O)C(=O)N2c2nnc(C)s2)c1 (stereo unspecified)	/	41*	56*	-32*	8
Nc1nccnc1C(=O)OCC(=O)C12CC3CC(CC(C3)C1)C2	/	2	3	0	-8

High-throughput results (PubChem)
